Screens as filed in PubChem.
ATXN2 expr inh: Primary qHTS for Inhibitors of ATXN expression | HEK-293 ATXN2-luciferase reporter, luminescence, 24 h | Potency, µM (top dose mostly 57 µM), inactives show at the top dose activity change, negative = inhibition, hits mostly inhibitors | 360,000 compounds, 0.72% hits | AID 1745845, 2022; also: % is scaled to controls: 0 for no effect and ±100 for the full control effect; nearly all actives have a fitted effect of over 55% in size
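qHTS (up to 57 uM final) was run with 24 h compound exposure of reporter cells at 37 °C. Each well was multiplexed: SteadyGlo luminescence measured ATXN2-luciferase expression after a fluorogenic Gly-Phe-AFC viability readout (25 uM final).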
S2 tox: Viability Counterscreen for Primary qHTS for Inhibitors of ATXN expression; AID 651635, 2014; Potency, µM (series often up to 56.7 µM), usual class: cytotoxic; 400,000 compounds, 0.49% hits; S2 cells (HEK-293 line with an ATXN2-luciferase reporter) viability, CellTiter-Fluor protease fluorescence, 24 h; also: nearly all actives have a fitted effect of over 40% in size
TGFb SMAD3 inh: qHTS for Inhibitors of TGF-b; HepG2 CAGA-GFP TGF-b/SMAD3 reporter, GFP fluorescence, 18 h; TGF-beta stimulated, 500 pg/mL final; Potency, µM (highest dose often 46.1 µM), without a hit: at the top dose activity, negative = inhibition, actives largely listed as inhibitors; 410,000 compounds, 1.2% hits; also: % is scaled to controls: 0 for no effect and ±100 for the full control effect; nearly all actives have a fitted effect of over 65% in size
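Inhibition of TGF-beta-driven CAGA-GFP reporter expression in HEPG2 cells is measured by cellular GFP fluorescence after 18 h stimulation with 500 pg/mL recombinant TGF-beta in 1% FBS medium at 37 degrees C.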
HT1080 IDH1KD tx: qHTS for induction of synthetic lethality in tumor cells producing 2HG: qHTS for the HT-1080-IDH1KD cell line; Potency, µM (highest dose often 46.1 µM), for the others: top-dose activity, negative = toxicity, most hits filed as cytotoxic; 360,000 compounds, 2% hits; HT-1080 IDH1 knockdown viability, ATP luminescence, 48 h; AID 686971, 2013;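 also: 0% = DMSO wells and -100% = cell-free medium wells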
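HT-1080-IDH1KD cells (IDH1 knocked down), 750/well in RPMI with 5% FBS, treated with compound 48 h at 37 degrees C. Viability by CellTiter-Glo luminescence, normalised to DMSO and no-cell wells; concentration-response curves classed.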
HT1080-NT tox: qHTS for induction of synthetic lethality in tumor cells producing 2HG: qHTS for the HT-1080-NT fibrosarcoma cell line. HT-1080-NT fibrosarcoma viability, CellTiter-Glo ATP luminescence, 48 h. Potency, µM (highest dose often 46.1 µM), inactives show at the highest dose activity, negative = less viability, actives largely listed as cytotoxic. 360,000 compounds, 1.6% hits. AID 686970, 2013;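 also: NT is the 2HG producing partner of a matched IDH1 knockdown line; 0% = DMSO-treated cells and -100% = media-only wells without cells; nearly all actives have a fitted effect of over 55% in size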
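Toxicity toward the 2HG-producing NT line was scored as %Activity, normalised to DMSO and no-cell wells, from CellTiter-Glo luminescence after 48 hours' treatment.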
HepG2 tox: qHTS for Inhibitors of TGF-b: Cytotox Counterscreen; HepG2 CAGA-GFP viability, ATP luminescence, 18 h; Potency, µM (top dose mostly 46.1 µM), for the others: at the top dose activity change, negative = cytotoxicity, usual class: cytotoxic; 410,000 compounds, 0.76% hits; AID 588856, 2011
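CellTiter-Glo luminescence gave cytotoxicity after 18 hours at 37 degrees C. The cells were HepG2 CAGA-GFP in 1% FBS DMEM, stimulated with 500 pg/mL TGF-beta after compound addition. %Activity was normalised to no-cell wells (complete cell-killing) and DMSO (no toxicity), and curves were fitted and classified.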
The depositor's hits bear a star; i = inactive; ? = inconclusive; / = no result given; [ ] = remark or other dose. Shown are actives, neighbours in structure and some others; about 3.8% of the full set was active somewhere. Calls follow the shape of the dose curve; as a rule, active = well fitted curve in the direction sought with a large enough effect; inconclusive = small, poorly fitted or top-dose-only effect, or another doubt; inactive = no such curve, though single readings can be large; an effect the other way counts as inactive or inconclusive. Potency is read from the fitted curve at half-maximal effect.

SMILES	ATXN2 expr inh	S2 tox	TGFb SMAD3 inh	HT1080 IDH1KD tx	HT1080-NT tox	HepG2 tox
O=C1NC(=O)C(=Cc2ccccc2[N+](=O)[O-])S1	-37%	i	-5%	?	21µM*	-9%
O=C(C=Cc1ccccc1)c1cc(Br)ccc1O	-2%	i	-5%	0%	-1%	-3%
COCc1c(C(=O)NC2CCOC(C)(C)C2)cnn1-c1nccc(-c2cccs2)n1 (stereo unspecified)	/	i	/	/	/	/
CCN(CC)S(=O)(=O)c1cccc(C(=O)Nc2ccccc2C(=O)Nc2ccc(OC)cc2)c1	-2%	i	?	/	/	-3%
COc1ccccc1N1CCN(S(=O)(=O)c2ccc(-c3ccno3)cc2OC)CC1	-20%	i	?	/	/	-23%
Cc1cccc(CN2C(=O)[C@@H]3Cc4c([nH]c5ccccc45)C(C)(C)N3C2=O)c1	?	?	?	/	/	-21%
Cc1ccc(S(=O)(=O)Nc2ccc3c4c(cccc24)CC3)c(C)c1	-29%	i	?	10µM*	21µM*	-5%
CCCCCCc1cc2cc(C(=O)Nc3ccccc3)c(=O)oc2cc1O	7.1µM*	i	?	?	?	-6%
C#CCOCCOCCOCCNc1nc(N2CCN(C(=O)CCCCCCCCCCNC(=O)Cn3cc(CCCCCN)nn3)CC2)nc(N2CCN(C(=O)CCCCCCCCCCNC(=O)[C@H]([C@@H](C)CC)n3cc(CCCCCN)nn3)CC2)n1	?	22µM*	?	?	?	-116%
Cc1ccc(-c2n[nH]c3c2C(c2ccccc2)N(c2ccc(C(=O)O)cc2)C3=O)cc1 (stereo unspecified)	8%	i	4%	-29%	-26%	6%
Nc1nc(CCl)nc(N(c2ccccc2)c2ccccc2)n1	-30%	?	?	2.9µM*	?	-47%
CC1C(=O)N(Cc2cn(CC3CCCCC3)nn2)CCS(=O)(=O)N1Cc1ccc(-c2ccc(Cl)cc2)cc1 (stereo unspecified)	?	?	?	16µM*	?	-3%
COc1ccc(C2=Nn3c(nnc3-c3ccccc3F)SC2)cc1OC1CCCC1	-58%	?	13µM*	/	/	-67%
CCOc1cccc2sc(N(Cc3cccnc3)C(=O)c3ccc(C#N)cc3)nc12	/	/	?	/	/	-33%
Nc1c(C(=O)c2ccc(Cl)cc2)sc2nsc(SCCN3CCOCC3)c12	?	i	3%	19%	15%	2%
CCC1(C2CCN(Cc3ccc(OC)cc3)CC2)NC(=O)N(CC2COc3ccccc3O2)C1=O (stereo unspecified)	/	i	/	/	/	/
COc1cc(OC)cc(C(=O)N(Cc2ccco2)Cc2cccs2)c1	/	/	-21%	/	/	0%
Cc1onc(-c2ccccc2)c1C(=O)Nc1nnc(C(C)C)s1	1%	i	-1%	18%	24%	-2%
CCOc1ccc(N2CC(c3nc4ccccc4n3CCCOc3ccccc3OC)CC2=O)cc1 (stereo unspecified)	?	18µM*	-29%	/	/	-13%
COc1ccc(Cc2nc3c4cnn(-c5cccc(F)c5)c4ncn3n2)cc1	/	/	/	/	/	-3%
CC1CCN(c2ccc(NC(=O)c3ccc([N+](=O)[O-])o3)cc2)CC1	13%	?	?	7.3µM*	16µM*	-85%
COCCNC(=S)N/N=C(\C)c1ccc(Cl)c(Cl)c1	15%	i	8.9µM*	11%	11%	-58%
CCOc1cc(-c2nnc(SCC(=O)NCCCOC)nc2-c2ccc(OC)c(OCC)c2)ccc1OC	/	/	32%	/	/	0%
CC/C(=N/NC(=O)c1ccc2c(c1)OCO2)c1ccccc1O	/	?	2.5µM*	23µM*	-19%	-39%
Cc1cc(-c2ccc(S(=O)(=O)Nc3ccc(Cl)cc3)cc2)on1	/	/	-9%	/	/	-41%
SMILES	ATXN2 expr inh	S2 tox	TGFb SMAD3 inh	HT1080 IDH1KD tx	HT1080-NT tox	HepG2 tox
CCOC(=O)C1=CN(Cc2ccco2)S(=O)(=O)NC1c1ccc(F)c(Cl)c1 (stereo unspecified)	-4%	i	-19%	-1%	-4%	-5%
CC1=C([N+](=O)[O-])C(c2cccc(Br)c2)C2=C(N1)c1ccccc1C2=O (stereo unspecified)	?	?	?	1.3µM*	1.3µM*	-32%
Oc1c(CN2CCCCC2)cc(COCc2ccccc2)c2cccnc12	3.2µM*	?	?	2.9µM*	7.3µM*	-93%
NC(=O)c1ccc(Oc2cccc3cccnc23)c([N+](=O)[O-])c1	-9%	i	3%	-4%	-23%	7%
O=C(NC(c1ccccc1)c1cnccn1)C1CCN(CCOc2ccc(Cl)cc2Cl)CC1 (stereo unspecified)	?	13µM*	?	?	16µM*	-96%
Cc1cc(C(=O)Nc2ccc3c(c2)OCO3)no1	-9%	i	-3%	21µM*	?	-15%
COc1cccc(CSc2nc3n(n2)C(CC(C)C)C(C(=O)Nc2ccccc2C)=C(C)N3)c1 (stereo unspecified)	-20%	i	1%	/	/	1%
COc1cccc(C(=O)Oc2cc3c4c(c2)C(C)=CC(C)(C)N4C(=O)C3=O)c1	-7%	?	-22%	4.5µM*	7.1µM*	-2%
COc1cccc(-c2cnc3c(NC(C)=O)cc(-c4ccc(C(=O)NC5CC5)cc4)cn23)c1	?	?	1%	21µM*	18µM*	-36%
CC(C)(Oc1ccc(Cl)cc1)C(=O)OCCCOC(=O)C(C)(C)Oc1ccc(Cl)cc1	-11%	i	/	/	/	/
CN(C(=O)COC(=O)c1ccc(-c2ccc(O)cc2)cc1)C1CCS(=O)(=O)C1 (stereo unspecified)	-14%	i	-11%	18µM*	6.5µM*	-2%
COc1ccc(CN2CCC3(CC2)c2ccccc2[C@@H](NC(=O)c2ccsc2)[C@@H]3OC)cc1O	/	i	/	/	/	/
COc1ccc(N(Cc2cccs2)C(=O)COc2cccc(C)c2C)cc1	/	/	?	/	/	-16%
Cc1ccc(NC2=CC(=O)C(=O)c3ccccc32)c(C)c1	/	?	?	1%	6%	5µM*
CCCC(=O)O[C@]1(C(=O)COC(=O)CC)CC[C@H]2[C@@H]3CCC4=CC(=O)CC[C@]4(C)[C@H]3[C@@H](O)C[C@@]21C	5%[25.6 µM]	i	/	/	/	/
COc1ccccc1C1CN(Cc2cnn(C)c2C)Cc2ccccc2O1 (stereo unspecified)	/	i	/	/	/	/
